# Experimental data taken from PubChem BioAssay (Tox21).
# Unmarked numbers belong to inactive results. Calls of active or inactive are those of the source. Calls follow the shape of the dose curve; as a rule, active = well fitted activation curve with a large enough effect in the repeat runs; inconclusive = weak or mixed curves; inactive = flat fitted curve, though single readings scatter.
# Experiment: Caspase-3/7 induction in CHO-K1 cells by small molecules, qHTS assay (AID 1346980); also: nearly all actives have a fitted effect of over 15% in size
# Conditions: CHO-K1 caspase-3/7 induction, Caspase-Glo luminescence, 17 h; series mostly up to 92.4 µM; caspase-3/7 activation: at the top concentration
# Summary of the method: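 Wild-type cells were seeded at 1,500 per well and settled 5 hr at 37 C, 5% CO2, then exposed to DMSO-dissolved compounds for 17 hr. Caspase-Glo 3/7 reagent was added, and luminescence was read after 30min at room temperature.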
# % is scaled to controls: 0 for no effect and ±100 for the full control effect; potency is read from the fitted curve at half-maximal effect.
Structure (SMILES),caspase-3/7 activation,Potency
CCCCOP(=O)(CCCC)OCCCC,0.0314%,–
CC(=O)O[C@H]1CC[C@@]2(C)C(=CC[C@@H]3[C@@H]2CC[C@]2(C)C(=O)CC[C@@H]32)C1,-1.2%,–
CC(C)(C)C(O)/C(=C\c1ccc(Cl)cc1Cl)n1cncn1 (configuration not stated),-0.499%,–
Oc1ccc(C2(c3ccc(O)cc3)c3ccccc3-c3ccccc32)cc1,-1.02%,–
CC1(C)CN=C(NN=C(/C=C/c2ccc(C(F)(F)F)cc2)/C=C/c2ccc(C(F)(F)F)cc2)NC1,-6.29%,–
CN(C)C1CSSSC1,-1.89%,–
CCN(CC)c1c([N+](=O)[O-])cc(C(F)(F)F)c(N)c1[N+](=O)[O-],6.07%,–
ClC1=C(Cl)C2(Cl)C3C(Cl)C(Cl)CC3C1(Cl)C2(Cl)Cl (configuration not stated),–,68.4 µM (active)
Fc1ccc(Oc2ccnc3cc(Cl)cc(Cl)c23)cc1,-1.72%,–
C=CCC1=C(C)C(OC(=O)C2C(C=C(C)C)C2(C)C)CC1=O (configuration not stated),5.94%,–
NC(=O)CCl,-0.0377%,–
CC(C)(C)C(O)C(Oc1ccc(-c2ccccc2)cc1)n1cncn1 (configuration not stated),3.19%,–
N#CSCSC#N,–,inactive
Clc1ccc(CO/N=C(\Cn2ccnc2)c2ccc(Cl)cc2Cl)c(Cl)c1,0.601% [at 42.5 µM],–
N#Cc1ccc(O)cc1,-0.638%,–
O=C(O)C1C2CCC(O2)C1C(=O)O (configuration not stated),4.49%,–

Structure (SMILES),caspase-3/7 activation,Potency
CCCCN(CCCC)C(=S)[S-].CCCCN(CCCC)C(=S)[S-].[Zn+2],-6.84%,–
CC(=O)c1cc(C(C)(C)C)cc2c1CCC2(C)C,8.24%,–
O=c1c(C2CC(c3ccc(-c4ccc(Br)cc4)cc3)Cc3ccccc32)c(O)sc2ccccc12 (configuration not stated),0.076% [at 42.5 µM],–
CC(C)Oc1cccc(NC(=O)c2ccccc2C(F)(F)F)c1,-2.41%,–
OC(Cc1ccccc1Cl)(Cn1cncn1)C1(Cl)CC1 (configuration not stated),0.136%,–
CC(C)(C)OO,0.13%,–
CCCOCC(=Nc1ccc(Cl)cc1C(F)(F)F)n1ccnc1,1.05%,–
Clc1ccc(-c2ccc(Cl)c(Cl)c2Cl)c(Cl)c1Cl,0.513%,–
Clc1ccc(-c2ccccc2)cc1,-0.164%,–
CCN,5.3%,–
O=C1NCN(c2ccccc2)C12CCN(CC1COc3ccccc3O1)CC2 (configuration not stated),2.76% [at 42.5 µM],–
O=c1[nH]c2ccccc2n1CCCN1CCC(n2c(=O)[nH]c3cc(Cl)ccc32)CC1,-2.49% [at 42.5 µM],–
O=C1c2ccccc2C(=O)C1C(=O)C(c1ccccc1)c1ccc(Cl)cc1 (configuration not stated),-2.17%,–
CCS(=O)(=O)c1cccnc1S(=O)(=O)NC(=O)Nc1nc(OC)cc(OC)n1,-0.226%,–
[CH3][Hg][Cl],-6.96%,–
COC(=O)N(C(=O)N1CO[C@@]2(C(=O)OC)Cc3cc(Cl)ccc3C2=N1)c1ccc(OC(F)(F)F)cc1,-2.76%,–
